Measurements published in PubChem BioAssay (NCATS).
Several values for one entry are separate records, joined by “and”; a condition that tells them apart may be missing. Identical values can stand only once. Inconclusive results are not listed. Unmarked numbers belong to inactive results. Activity calls are given as the source filed them. Calls come from the whole dose curve; as a rule, active = well fitted cell-killing curve with a large enough effect; inconclusive = small, poorly fitted or top-dose-only effect; inactive = flat fitted curve, though single readings scatter.

Test: Cell Viability - LYMP2-014 (AID 983); note: nearly all actives have a fitted effect of over 50% in size;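 for activity change, negative = cytotoxicity: plate controls were DMSO only for no effect and 92 µM tetraoctylammonium bromide for full effect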
Details: LYMP2-014 lymphoblastoid cells, viability qHTS; series mostly up to 92.2 µM; activity change, negative = cytotoxicity: at the top concentration
Text: NIH Chemical Genomics Center [NCGC]
NIH Molecular Libraries Screening Centers Network [MLSCN]
National Institutes of Environmental Health Sciences [NIEHS]
National Toxicology Program [NTP]
We have developed a 1536-well cell-based assay for quantitative high throughput screening (qHTS) against a number of cell lines to determine in vitro cytotoxicity of small molecules. This particular assay uses a human lymphoblastoid cell line (LYMP2-014) purchased from Coriell Institute for Medical Research.
NCGC Assay Protocol Summary:
The CellTiter-Glo luminescent cell viability assay (Promega) is a homogeneous method to measure the number of viable cells in culture. The end point readout of this assay is based on quantitation of intracellular ATP, an indicator of metabolic activity, using the luciferase reaction. Luciferase catalyzes the oxidation of beetle Luciferin to oxyluciferin and light in the presence of ATP. The luminescent signal is proportional to amount of ATP present.
Using the CellTiter-Glo luminescent cell viability assay, the amount of cellular ATP was measured in the lymphoblastoid cell line with complete culture medium following compound treatment for 24 hours. The assay was performed in opaque white Kalypsys 1536-well plates. In the screen, tetraoctylammonium bromide was used as positive control. Library compounds were measured for their ability to cause acute toxicity in the cell line, as reflected by a decrease in intracellular ATP levels, in a concentration-dependent manner. […] AC50 values were determined from concentration-response data modeled with the standard Hill equation.
qHTS protocol for CellTiter Glo lymphoblastoid cellular assay
[Step] [Parameter] [Value] [Description]
1. Reagent; 5 uL; 2500 lymphoblastoid cells/well
2. Time; 5 hr; 37 C incubation
4. Controls; 23 nL; Tetraoctylammonium bromide 6.4pM to 92 uM
5. Time; 24 hr; 37 C incubation
6. Reagent; 5 uL; CellTiter Glo reagent
7. Time; 30 min; Room Temperature
8. Detection; Luminescence; Viewlux plate reader
Keywords: cell viability, cytotoxicity, lymphoblastoid cell line, luminescence, NTPHTS, NTPHTS_NCGC, NIEHS, DSSTox, MLSMR, MLSCN, NIH Roadmap, qHTS, NCGC
Potency is the fitted concentration of half-maximal effect.

Point of comparison: `OCCOc1ccccc1`, “activity change, negative = cytotoxicity” value -10.7%. Against it:
- CCCC(C)(COC(N)=O)COC(=O)NC(C)C (stereo not given) — higher, -4.74%
- NCC(O)c1ccc(O)cc1 (stereo not given) — higher, 2.35%
- Oc1ccccc1-c1ccccc1 — higher, -1.9%
- CNCC(O)c1ccc(O)cc1 (stereo not given) — higher, -4.04%
- CCOP(=S)(OCC)Oc1cc(C)nc(C(C)C)n1 — higher, 2.76%
- Oc1ccc(Cl)cc1Cc1ccccc1 — higher, -3.03%
- c1ccc2c(c1)Nc1ccccc1S2 — higher, -0.934%

In the case of `N[C@@H](Cc1ccc(N(CCCl)CCCl)cc1)C(=O)O`, the Potency is reported as 31.6 µM (active).
With `Oc1cccc2cccnc12` the Potency was 15.8 µM (active) and 12.6 µM (active).
